Reference: PubChem BioAssay (EPA / NIEHS)
“And” between values parts separate entries of the source, which are not always exact repeats. Equal values may be shown once. Some structures have more than one record in an assay (separate samples or runs), and their calls can disagree. The source made the active and inactive calls. The calls were made as follows: active = hit-call score of the fitted dose curve at least 0.9, where 1 is the maximum; inactive = score below 0.9.

What follows are molecules tested on TIMP metallopeptidase inhibitor 2 (TIMP2), TIMP2 (gene 7077) (assay: BSK_hDFCGF_TIMP2: BioMAP Diversity Plus: hDFCGF Assay for TIMP metallopeptidase inhibitor 2 (TIMP2) Biomarker Activity (AID 2284289)). Conditions: primary human foreskin fibroblasts.
Description: BSK_hDFCGF is a cell-based, multiplexed-readout assay that uses foreskin fibroblast, a human skin primary cell, with measurements taken at 24 hours after chemical dosing in a 96-well plate.BSK_hDFCGF_TIMP2 is an assay component measured in the BSK_hDFCGF assay. It measures TIMP-2 antibody related to regulation of gene expression using ELISA technology.Data from the assay component BSK_hDFCGF_TIMP2 was analyzed at the endpoint, BSK_hDFCGF_TIMP2, in the positive analysis fitting direction relative to DMSO as the negative control and baseline of activity. Using a type of binding reporter, gain or loss-of-signal activity can be used to understand protein changes. To generalize the intended target to other relatable targets, this assay endpoint is annotated to the 'protease' intended target family, where the subfamily is 'matrix metalloproteinase'.
The levels of cell surface (or secreted, indicated by the prefix "s") biomarker endpoints were measured by ELISA. Overt cytotoxicity to cells in confluent adherent cultures (all systems other than the BT system) was assessed by measuring total protein levels using sulforhodamine B (SRB) staining in parallel cultures at the time of biomarker measurements, indicated as SRB endpoints. For proliferation assays for adherent cell types, individual cell types are cultured at sub-confluence and relative cell numbers quantified by SRB staining at time points optimized for each system (48 h: 3C and CASM3C systems; 72 h: BT and HDF3CGF systems; 96 h: SAg system). SRB was performed by staining cells with 0.1% SRB after fixation with 10% TCA and reading wells at 560 nm.Viability and proliferation of PBMC (T cells) was quantified by Alamar Blue reduction for the SAg and BT systems. For PBMC viability (referred to as PBMC Cytotoxicity within the assay endpoint names), cells were plated (75,000/well in a 96-well plate) and then chemical samples added for 1 h before addition of activators, SEB and TSST-1 (20 ng/mL final concentration each). Cells were incubated for 90 h. Then, Alamar Blue (20 uL/well) (Invitrogen, Cat DAL1100) was added for 6 h, and the plates were read with a fluorescence microplate reader at 546/580 nm (excitation/emission). For PBMC proliferation, cells were plated and activated as above but incubated for only 16 h prior to addition of Alamar Blue. Plates were read after 6 h.

SMILES	outcome	AC50
O=P(O)(O)CCC(F)(F)C(F)(F)C(F)(F)C(F)(F)C(F)(F)C(F)(F)C(F)(F)C(F)(F)F	inactive	–
O=C(O)CCC(F)(F)C(F)(F)C(F)(F)C(F)(F)C(F)(F)F	inactive	–
O=C(CC(=O)C(F)(F)C(F)(F)C(F)(F)F)c1cccs1	inactive	7.8 µM (active)
O=S(=O)(O)C(F)(F)C(F)(F)C(F)(F)C(F)(F)C(F)(F)C(F)(F)C(F)(F)C(F)(F)C(F)(F)C(F)(F)F	inactive	–
O=C(O)C(F)(F)OC(F)(F)C(F)(F)OC(F)(F)C(F)(F)OC(F)(F)C(F)(F)C(F)(F)C(F)(F)F	–	7.91 µM (active) and 7.94 µM (active)
Oc1c(Cl)cc(Cl)cc1Sc1cc(Cl)cc(Cl)c1O	–	2.33 µM (active) and 1.67 µM (active)
CCCCCCCCCCCC	–	12.6 µM (active) and 5.39 µM (active)
O=P(O)(O)CCC(F)(F)C(F)(F)C(F)(F)C(F)(F)C(F)(F)C(F)(F)F	inactive	–
Oc1ccc(Cc2ccccc2O)cc1	inactive	–
C=CC(=O)OCCC(F)(F)C(F)(F)C(F)(F)C(F)(F)C(F)(F)C(F)(F)C(F)(F)C(F)(F)F	inactive	–
OCC(F)(F)C(F)(F)C(F)(F)C(F)(F)C(F)(F)C(F)(F)C(F)(F)C(F)(F)C(F)(F)C(F)(F)C(F)(F)F	inactive	–
CN(CCO)S(=O)(=O)C(F)(F)C(F)(F)C(F)(F)C(F)(F)C(F)(F)C(F)(F)C(F)(F)C(F)(F)F	–	30.1 nM (active) and 23.8 nM (active)
O=C(O)CCC(F)(F)C(F)(F)C(F)(F)C(F)(F)C(F)(F)C(F)(F)F	inactive	–
CN(Cc1cnc2nc(N)nc(N)c2n1)c1ccc(C(=O)N[C@@H](CCC(=O)O)C(=O)O)cc1	inactive	–
O=C1NS(=O)(=O)c2ccccc21	inactive	–
